# Source: PubChem BioAssay AID1508622 (National Center for Advancing Translational Sciences (NCATS), 2021)
# Active and inactive are the calls of the source. Entries that show only a call come without a potency. Calls come from the whole dose curve; as a rule, active = well fitted activation curve with a large enough effect; inconclusive = small, poorly fitted or top-dose-only effect; inactive = no such curve, though single readings can be large or run the other way.
# Test: Confirmatory qHTS for Identification of Small Molecule Activators of Huntingtin-Antisense Promoter Activity
# Settings: HEK293 HTT-AS promoter firefly luciferase reporter, 24 h; series mostly up to 57.5 µM
# Excerpt: Assay Provider: Russell L. Margolis M.D.
# Department Neurology, Johns Hopkins University School of Medicine, Baltimore, MD
# Huntington's Disease (HD) is a neurodegenerative disorder caused by a CAG repeat expansion in exon 1 of huntingtin (HTT). While there are currently no disease-modifying treatments for HD, recent efforts have focused on development of nucleotide-based therapeutics to lower HTT expression. As an alternative to siRNA or oligonucleotide methods, we hypothesized that suppression of HTT expression might be accomplished by small molecules that either (1) directly decrease HTT expression by suppressing HTT promoter activity or (2) indirectly decrease HTT expression by increasing the promoter activity of HTT-AS, the gene antisense to HTT that appears to inhibit expression of HTT.
# We developed and employed a high throughput screen for modifiers of HTT and HTT-AS promoter activity using luminescent reporter HEK293 cells; of the 52,041 compounds tested, we identified 898 replicable hits. We used a rigorous stepwise approach to assess compound toxicity and the capacity of the compounds to specifically lower huntingtin protein in 5 different cell lines, including HEK293 cells, HD lymphoblastoid cells, mouse primary neurons, HD iPSCs differentiated into cortical-like neurons, and HD hESCs. We found no compounds which were able to lower huntingtin without lowering cell viability in all assays, though the potential efficacy of a few compounds at non-toxic doses could not be excluded.
# SEQUENCE No. (1, 2, 3, etc.); […] (e.g., Cells, Incubation, Reagent, etc.); VALUE and DESCRIPTION.
# 1; Reagent; 4 uL; 2,500 Hek293 luciferase reporter cells per wells
# 3; Compound; 23 nL; Control inhibitor / compound library
# 5; Reagent; 2.5 uL; Firefly Luc reagent; Dual-Glo Luciferase Reporter Assay System (Promega)
# 6; Time; 10 min; room temperature incubation
# 7; Detection; Luminescence; FLuc
# NOTES (numbers refer to sequence above)
# 1; High-throughput screening, measuring luminescence from a Hek293 luciferase reporter, was performed in 1,536 well white-walled tissue-culture treated plates. 2,500 cells were plated in 4 uL of Opti-MEM per well using a Multidrop Combi Reagent Dispenser (ThermoFisher).
# 2; Assay plates were cultured for 24 hours.
# 3; Control inhibitor (PTC124; final concentration of 50 uM) and compound library (at final concentrations of 460 nM - 57.5 uM) were added to the assay plate using the Kalypsis Pintool Robotic System equipped with 1536 pinheads.
# 4; Cells were then incubated for 24 hours at 37C prior to luminescence measurements.
# 5; In all cases, luminescence was measured using the Dual-Glo Luciferase Reporter Assay System (Promega) following the manufacturer's instructions.
# 6; Room temperature incubation.
# 7; Luminescence signal was obtained using the PerkinElmer ViewLux plate reader. Results were normalized to vehicle control (0% activity) and zero RLU (-100% activity).
# Potency is the fitted concentration of half-maximal effect.
row,Structure (SMILES),Potency
1,Cc1cccc(Cn2c(SCc3ccc(C(=O)N4CCC(C)CC4)cc3)nc3ccncc32)c1,inactive
2,COc1ccc(OC)c(-c2nnc3ccc(-c4ccc(OC)c(O[C@@H]5CCOC5)c4)nn23)c1,inactive
3,Cc1oc(-c2ccc(C(=O)NCc3ccc(Cl)cc3)cc2)nc1CS(=O)(=O)c1ccccc1,inactive
4,Cc1cccc(-c2nc(CSCC(=O)N3CCN(c4ccccc4)CC3)c(C)o2)c1,inactive
5,Cc1ccc(C)c(N2CCN(CCCNC(=O)c3cnn(-c4ccccc4Cl)c3C3CCN(C(=O)OC(C)(C)C)CC3)CC2)c1,inactive
6,COc1ccc(-c2[nH]c3ccccc3c2SCCNC(=O)c2cc(OC)c(OC)c(OC)c2)cc1,inactive
7,CCOc1ccc(C(=O)NCc2ccc3c(c2)CCN3C(=O)c2ccccc2)cc1,inactive
8,CCOc1ccc(C(=O)Nc2ccc3c(c2)CCCN3S(=O)(=O)c2ccc(C)cc2)cc1,inactive
9,COc1ccc(Cl)cc1NC(=O)CSc1nccn1-c1ccc(Cl)cc1,inactive
10,COc1ccc(NC(=O)Cn2nc(C(F)(F)F)c3c2CCCC3)cc1OC,inactive
11,CCSc1ncc(Cl)c(C(=O)Nc2ccc(S(=O)(=O)N3CCC(C)CC3)cc2)n1,inactive
12,CCc1cccc(C)c1NC(=O)COCc1cc(-c2ccc3c(c2)OCO3)on1,inactive
13,Cc1nc(N2CCCC2)ncc1C(=O)Nc1ccc(OC(F)(F)F)cc1,inactive
14,Cc1cc(NC(=O)CN(C)S(=O)(=O)c2ccc3c(c2)CCC(=O)N3)ccc1Br,inactive
15,Cc1cc(NC(=O)NCc2ccc3c(c2)CCN3C(=O)c2ccccc2)ccc1Br,inactive
16,CC(C)c1nc2ccc(C(=O)NCCCN3CCN(c4cccc(Cl)c4)CC3)cc2o1,inactive
17,COc1cccc(C(=O)NC(c2ccc(Cl)cc2)c2cc(Cl)c3cccnc3c2O)c1 (stereo not given),inactive
18,O=C(c1ccc2c(c1)N(Cc1ccccc1)C(=O)c1ccccc1S2(=O)=O)N1CCCCCC1,inactive
19,COCCN1C(=O)c2[nH]nc(-c3ccccc3O)c2C1c1ccc(OCc2ccccc2)c(OC)c1 (stereo not given),inactive
20,COc1cc(NS(=O)(=O)c2ccc(-c3cc(C)no3)cc2)cc(OC)c1,inactive

row,Structure (SMILES),Potency
1,CCOc1ccc(S(=O)(=O)N(C(C)=O)c2ccc3oc(C)c(C(=O)OC)c3c2)cc1,inactive
2,Cn1c(CN2CCCCC2)nc2cc(NC(=O)c3ccc(Cl)cc3)ccc21,inactive
3,Cc1cc(NC(=O)Cn2c(=O)oc3cc(S(=O)(=O)N4CCCC4)ccc32)ccc1Br,inactive
4,COc1cc(CNC(=O)c2ccc3nc(Cc4ccccc4)oc3c2)cc(OC)c1OC,inactive
5,Cc1cc(OCC(=O)N2CCC(c3nc4ccccc4s3)CC2)ccc1Cl,inactive
6,Cc1noc2ncnc(NCc3cccc(Cl)c3)c12,inactive
7,CC(C)C1C(=O)Nc2ccc(S(=O)(=O)NCc3ccc(Cl)cc3)cc21 (stereo not given),inactive
8,COc1cccc(N2CCN(C(=O)c3ccc4nc(N5CCC(C)CC5)sc4c3)CC2)c1,inactive
9,COc1ccc(NC(=O)c2ccc(-c3nc(CSc4ccccc4)c(C)o3)cc2)c(OC)c1,inactive
10,CCn1c(=O)n(CC)c2cc(N3CCCCC3)c(NC(=O)Nc3cc(Cl)ccc3OC)cc21,inactive
11,CCc1ccc(-n2nc(C)c3c(C(=O)Nc4cccc(C(F)(F)F)c4)cc(C)nc32)cc1,inactive
12,Cc1ccc(C)c(N2CCN(C(=O)CCS(=O)(=O)c3ccc4c(c3)CC(=O)N4C)CC2)c1,inactive
13,O=C(NCc1ccccc1)c1cc2ccc3cccnc3c2[nH]1,2.13 µM (active)
14,Cc1ccc(Nc2ccc(N3CCN(C(=O)c4ccc([N+](=O)[O-])cc4Cl)CC3)nn2)cc1,inactive
15,CC1CCN(C(=O)CN2c3ccc(Br)cc3-c3ccccc3S2(=O)=O)CC1,2.69 µM (active)
16,Cc1ccc(S(=O)(=O)C(CNC(=O)C(=O)NCCc2ccc(F)cc2)c2cccs2)cc1 (stereo not given),inactive
17,O=S(=O)(NCC(c1ccco1)N1CCN(c2ccc(F)cc2)CC1)c1cc(F)ccc1F (stereo not given),inactive
18,CCC1CCCCN1C(=O)CSc1nc(-c2ccc(OC)c(OC)c2)cc(C(F)(F)F)n1 (stereo not given),inactive
19,Cc1ccc(C(=O)N2CCc3cc(CNC(=O)CSc4ccccc4)ccc32)cc1,inactive
20,CC1Cc2cc(S(=O)(=O)NCc3ccccc3)ccc2N1C(=O)C1CCC1 (stereo not given),inactive
